“And” between values parts separate entries of the source, which are not always exact repeats. Identical values can stand only once. Inconclusive results are not listed. Entries that show only a call come without a potency. Some structures have more than one record in an assay (separate samples or runs), and their calls can disagree. The source made the active and inactive calls. Calls follow the shape of the dose curve; as a rule, active = well fitted curve in the direction sought with a large enough effect in the repeat runs; inconclusive = weak or mixed curves; inactive = no such curve, though single readings can be large; an effect the other way counts as inactive or inconclusive.
Test: A CellTox Green Cytotoxicity Assay to monitor cytotoxicity in HEK293 cells - 40 hour (AID 1224871); also: nearly all actives have a fitted effect of over 45% in size
Conditions: CellTox Green fluorescence; series mostly up to 76.8 µM; cytotoxicity increase: at the top concentration
Outline: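 Fluorescence from a DNA-binding dye excluded by viable cells was measured repeatedly in the same HEK293 wells (600 cells/well) during continuous compound exposure at 37 C. Each assay gives one read point: 0, 8, 16, 24, 32 or 40 h.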
Potency is read from the fitted curve at half-maximal effect.

Structure (SMILES) | Potency | cytotoxicity increase
Cn1cnc([N+](=O)[O-])c1Sc1ncnc2nc[nH]c12 | 34.5 µM (active) and inactive | 
Oc1ccc(O)cc1 | inactive | 
CC(CCC(=O)O)(c1ccc(O)cc1)c1ccc(O)cc1 | inactive | 
COc1ccc(OC)c(C(O)CNC(=O)CN)c1 (stereo unspecified) | inactive | 
Nc1ccccc1N | 50.1 µM (active) | 
c1ccc2c(c1)Oc1ccccc1S2 | 49.8 µM (active) and inactive | 
Cc1c(OCC(F)(F)F)ccnc1CS(=O)c1nc2ccccc2[nH]1 (stereo unspecified) | inactive | 
CC(=O)C1(C)CC2=C(CCCC2(C)C)CC1C (stereo unspecified) | 41.6 µM (active) | 
c1ccc2sc(SSN3CCOCC3)nc2c1 | 38.8 µM (active) and 49 µM (active) | 
CCCCC(CC)COP(=O)(OCC(CC)CCCC)OCC(CC)CCCC (stereo unspecified) | inactive | 
O=C(Nc1ccc([N+](=O)[O-])cc1Cl)c1cc(Cl)ccc1O | 24.5 µM (active) and 13.1 µM (active) | 
CCCC(=O)O | inactive | 
CCCCc1oc2ccccc2c1C(=O)c1cc(I)c(OCCN(CC)CC)c(I)c1 | 44 µM (active) | 
CN(C)CCC=C1c2ccccc2CCc2ccccc21 |  | 16.8% [at 35.3 µM] (inactive)
CC(=O)Oc1ccccc1C(=O)Nc1ncc([N+](=O)[O-])s1 | inactive | 
Cc1ccc2c(n1)Oc1ccc(C(C)C(=O)OCC(=O)N(C)C)cc1C2 (stereo unspecified) | inactive | 
O=C(/C=C/C=C/c1ccc2c(c1)OCO2)N1CCCCC1 | inactive | 
O=CCc1ccccc1 | inactive | 
CN(C)CCN(Cc1cccs1)c1ccccn1 | inactive | 

Structure (SMILES) | Potency | cytotoxicity increase
CCCCOCCOCCOCCO | inactive | 
c1cc(N(CC2CO2)CC2CO2)ccc1OCC1CO1 (stereo unspecified) |  | 10.8% (inactive)
CC1=CC2C3CC(C=C3C)C2C1 (stereo unspecified) | inactive and 38.9 µM (active) | 
OC1CCCCCCCCCCC1 | inactive and 43.6 µM (active) | 
O=C(c1ccc(OCCN2CCCCC2)cc1)c1c(-c2ccc(O)cc2)sc2cc(O)ccc12 | 55 µM (active) and 54.9 µM (active) | 
C#C[C@]1(O)CC[C@H]2[C@@H]3CCC4=Cc5oncc5C[C@]4(C)[C@H]3CC[C@@]21C | 49 µM (active) | 
CCC(C)OC(=O)c1ccc(O)cc1 (stereo unspecified) | inactive | 
OC[C@H]1O[C@@H]2O[C@H]3[C@H](O)[C@@H](O)[C@@H](O[C@H]4[C@H](O)[C@@H](O)[C@@H](O[C@H]5[C@H](O)[C@@H](O)[C@@H](O[C@H]6[C@H](O)[C@@H](O)[C@@H](O[C@H]7[C@H](O)[C@@H](O)[C@@H](O[C@H]8[C@H](O)[C@@H](O)[C@@H](O[C@H]1[C@H](O)[C@H]2O)O[C@@H]8CO)O[C@@H]7CO)O[C@@H]6CO)O[C@@H]5CO)O[C@@H]4CO)O[C@@H]3CO | inactive | 
COc1c(Cl)c(Cl)c(Cl)c(Cl)c1Cl | inactive | 
S=C(NC1CCCCC1)NC1CCCCC1 | inactive | 
O=C1c2cccc(O)c2C(=O)c2c(O)cccc21 | inactive | 
CC(=O)O[C@]1(C(C)=O)CC[C@H]2[C@@H]3C=C(Cl)C4=CC(=O)[C@@H]5C[C@@H]5[C@]4(C)[C@H]3CC[C@@]21C | inactive | 
CCC(C)c1ccccc1O (stereo unspecified) | 34.4 µM (active) | 
CCOCCOCCO | inactive | 
COc1ccccc1/C=C/C=O | inactive | 
O=C(Nc1ccc(Cl)cc1)Nc1ccc(Cl)c(Cl)c1 | inactive and 8.71 µM (active) | 
C[C@]12CC[C@H]3[C@@H](CCC4=CC(=O)CC[C@@]43C)[C@@H]1CC[C@@H]2C(=O)CO |  | 27.9% [at 35.3 µM] (inactive)
CC(C)Oc1ccc2c(=O)c(-c3ccccc3)coc2c1 | inactive | 

Test: qHTS RealTime-Glo MT Cell Viability Assay in HEK293 cells - 16 hour (AID 1224872); also: nearly all actives have a fitted effect of over 50% in size; as to activity change, negative = cytotoxicity: top concentration of the series differs between compounds
Conditions: RealTime-Glo luminescence; series mostly up to 76.8 µM; activity change, negative = cytotoxicity: at the top concentration
Outline: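 Quantitative high-throughput screen of the Tox21 10K library in HEK293: cells and RealTime-Glo reagents plated together, compound added at 5 h, luminescence monitored through 40 h at 37 C.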

Structure (SMILES) | Potency
CC(CCC(=O)O)(c1ccc(O)cc1)c1ccc(O)cc1 | inactive
COc1ccc(OC)c(C(O)CNC(=O)CN)c1 (stereo unspecified) | inactive
c1ccc2c(c1)Oc1ccccc1S2 | inactive
Cc1c(OCC(F)(F)F)ccnc1CS(=O)c1nc2ccccc2[nH]1 (stereo unspecified) | 19.5 µM (active) and 23.9 µM (active)
CC(=O)C1(C)CC2=C(CCCC2(C)C)CC1C (stereo unspecified) | inactive
c1ccc2sc(SSN3CCOCC3)nc2c1 | 43.6 µM (active)
CCCCC(CC)COP(=O)(OCC(CC)CCCC)OCC(CC)CCCC (stereo unspecified) | inactive
CCCC(=O)O | inactive
CCCCc1oc2ccccc2c1C(=O)c1cc(I)c(OCCN(CC)CC)c(I)c1 | 39.2 µM (active) and 21.3 µM (active)
CN(C)CCC=C1c2ccccc2CCc2ccccc21 | inactive
O=C(c1ccccc1)c1ccccc1O | inactive
O=CCc1ccccc1 | inactive
CN(C)CCN(Cc1cccs1)c1ccccn1 | inactive
CCCCOCCOCCOCCO | inactive
c1cc(N(CC2CO2)CC2CO2)ccc1OCC1CO1 (stereo unspecified) | inactive
CC1=CC2C3CC(C=C3C)C2C1 (stereo unspecified) | inactive
OC1CCCCCCCCCCC1 | inactive
O=C(c1ccc(OCCN2CCCCC2)cc1)c1c(-c2ccc(O)cc2)sc2cc(O)ccc12 | 19.5 µM (active) and 21.9 µM (active)
OC[C@H]1O[C@@H]2O[C@H]3[C@H](O)[C@@H](O)[C@@H](O[C@H]4[C@H](O)[C@@H](O)[C@@H](O[C@H]5[C@H](O)[C@@H](O)[C@@H](O[C@H]6[C@H](O)[C@@H](O)[C@@H](O[C@H]7[C@H](O)[C@@H](O)[C@@H](O[C@H]8[C@H](O)[C@@H](O)[C@@H](O[C@H]1[C@H](O)[C@H]2O)O[C@@H]8CO)O[C@@H]7CO)O[C@@H]6CO)O[C@@H]5CO)O[C@@H]4CO)O[C@@H]3CO | inactive
COc1c(Cl)c(Cl)c(Cl)c(Cl)c1Cl | inactive
CC(=O)O[C@]1(C(C)=O)CC[C@H]2[C@@H]3C=C(Cl)C4=CC(=O)[C@@H]5C[C@@H]5[C@]4(C)[C@H]3CC[C@@]21C | 21.9 µM (active) and inactive
CCC(C)c1ccccc1O (stereo unspecified) | inactive
CCOCCOCCO | inactive
COc1ccccc1/C=C/C=O | inactive

— PubChem BioAssay (Tox21)
